Among all 150,000 compounds or so, about 540 (0.36%) showed an effect of 50% or more. Shown is part of a subset that was picked to be rich in strong results.
Test system: Plasmodium falciparum
Test: Primary screen in NF54 nanoGlo assay, in single point, at 2uM, 72h; a lower Z score goes with more inhibition
Format: functional, Erythrocyte
Conditions: timepoint 72 hour

| Structure (SMILES) | % Inhibition [%] | Z score |
| --- | --- | --- |
| Cc1cnc(NC(=O)c2nc(C)oc2-c2ccccc2)[nH]1 | -10 | 1.11 |
| CCN1CCOC(C(=O)N2CCCC(COc3ccccc3)C2)C1 (centres undefined) | -11 | 1.91 |
| CCc1ccc(NC(=O)[C@H](C)N2CCC(NS(=O)(=O)c3cccs3)CC2)cc1 | 76 | -7.11 |
| CC1(C#N)CCN(Cc2cc(C(C)(C)C)[nH]n2)CC1 | 4 | -0.56 |
| CC(C)c1nnc2c3ccccc3nc(N3CCN(C(=O)c4ccc(Cl)cc4)[C@@H](C)C3)n12 | -1 | 0.12 |
| COc1cc(OC)cc(-c2c3c(O)nn(C(C)C)c3nc3[nH]c(=O)n(C)c23)c1 | -3 | 0.3 |
| CC(C)c1nnc(C2CCN(C(=O)c3c[nH]c4ccccc34)CC2)o1 | 11 | -1.46 |
| CC(=O)c1cc(Br)ccc1NCC(=O)N(C)CCC#N | -26 | 2.93 |
| COc1cccc(CN2C(=O)c3cc4ccc(OC)cc4n3C[C@@]2(C)C(=O)NC2CCCCCC2)c1 | -12 | 1.58 |
| C[C@H](NS(=O)(=O)c1cccc2nsnc12)c1nncn1C | -8 | 1.65 |
| Cn1c(-c2ccc(Cl)c(Cl)c2)c[n+](CC(=O)c2ccc(F)cc2)c1N | 37 | -4.75 |
| C[C@@H](C1CC1)N(CC(=O)Nc1ccc(F)cc1F)C1CC1 | -12 | 1.76 |
| O=C(NCCN1CCCC1)c1ccc(-c2c(-c3ccc(F)cc3)ncn2C2CCCC2)o1 | 5 | -0.8 |
| CCOc1cccc(CN2CCC(C)(c3noc(C4CCOCC4)n3)CC2)c1 | -13 | 1.51 |
| O=C(CC1CCC(F)(F)CC1)Nc1ccc2c(c1F)CCNC2 | -13 | 1.83 |
| CCNC(=O)O[C@@H]1CC[C@]2(C)C(CC[C@@H](O)[C@H]2CC(=O)NCc2cccs2)[C@]1(C)CO (some centres undefined) | -4 | 0.6 |
| O=C(NCCN1CCCC1)c1ccc2nc(-c3ccc(Cl)cc3)cn2c1 | 75 | -6.47 |
| O=C(Nc1cccnc1)c1ccc(-c2ccc(Cl)c(Cl)c2)o1 | 64 | -16.5 |
| NC(=O)c1n[nH]c2ccc(NC(=O)c3nn(-c4ccccc4)c(=O)c4ccccc34)cc12 | -3 | 0.31 |
| Cn1c(=O)c2c(-c3ccc(Br)cc3)n(-c3ccccn3)cc2n(C)c1=O | -5 | 0.83 |
| CCn1ccc(C(=O)N2CC(N(Cc3cccnc3)S(C)(=O)=O)C2)n1 | -4 | 0.78 |

| Structure (SMILES) | % Inhibition [%] | Z score |
| --- | --- | --- |
| O=C(COc1ccc(Br)cc1)Nc1ccc2c(c1)OCCCO2 | -9 | 0.79 |
| Cc1csc(S(=O)(=O)N2CC[C@H](n3cccn3)C2)c1 | 82 | 1.47 |
| CN1CCC(NC(=O)NCC2(CO)CCC2)C1c1ccccc1 (centres undefined) | -12 | 2.33 |
| C[C@@H]1CC[C@H](CO)N1C(=O)Cc1cccc(C(F)(F)F)n1 | 3 | -0.37 |
| CN(C)c1noc(CN2CCc3ccc(F)cc3C2)n1 | 51 | -2.97 |
| COC(=O)[C@H](CN)Oc1ccc(F)cc1 | 2 | -0.27 |
| O=C1CCCCN1CCC(=O)N1CCc2onc(-c3cccc4ccccc34)c2C1 | -1 | 0.1 |
| O=C(N/C(=N\c1ccc(F)cc1)N1CCN(Cc2cccc(F)c2)CC1)c1ccccc1 | 2 | -0.32 |
| Cc1ccc(N(C)C(C)C)c(C(=O)NC[C@H]2CCC3(CCOCC3)O2)c1 | -1 | 0.19 |
| CCc1ccccc1S(=O)(=O)NC[C@H](C(=O)O)C(C)C | 2 | -0.45 |
| CCOc1cccc2c1OC[C@@H](C(=O)N1CCCS1(=O)=O)C2 | -7 | 1.2 |
| CCc1cnc(CN2CCC[C@H]2c2noc(CC)n2)o1 | -10 | 1.41 |
| Cc1cc(C)c(NC(=O)OCc2cccc3cccnc23)c(C)c1 | 88 | -13.23 |
| COc1nccc2c(NCc3cn(C(C)(C)C)nn3)cccc12 | 5 | -1 |
| Cc1ccc2c(c1)CCCN2C(=O)c1ccoc1 | 4 | -0.72 |
| CCS(=O)(=O)Nc1ccnn1[C@@H](C)C1CC1 | 3 | -0.45 |
| O=C(NC1CCC(N2C(=O)CCC2=O)CC1)C1CC1C1CCCCC1 (centres undefined) | -7 | 0.72 |
| CCN(CC)CCNCc1cccc(Cl)c1Cl | -2 | 0.28 |
| O=C(Nc1ccc(-c2c3ccccc3c(-c3ccc(NC(=O)c4cccc5ccccc45)cc3)c3ccccc23)cc1)c1cccc2ccccc12 | -8 | 1.08 |
| Cc1c(C)c2ccc(NC(=O)c3cc4ccccc4o3)cc2[nH]c1=O | 93 | -7.22 |
| COc1ccc(-c2cc(C(=O)N[C@H]3CCN(c4ccc(=O)[nH]n4)C3)c(C)n2C)cc1 | 82 | -5.36 |

| Structure (SMILES) | % Inhibition [%] | Z score |
| --- | --- | --- |
| Cc1ccc(C)c(C(=O)N[C@@H](C)c2nc(-c3cccnc3)cs2)c1 | 0 | -0.01 |
| CC1CC(C(=O)NCCCn2cn[nH]c2=O)CC(C)(C)C1 (centres undefined) | 0 | 0.05 |
| CCc1c(C)nn2c(c1C)c(-c1ccccc1)[n+]1c(C)c(CC)c(C)nc21 | 53 | -10.21 |
| COc1cccc(Cn2c(=O)c3sccc3n(CC(=O)Nc3ccc(N(C)C)cc3)c2=O)c1 | 37 | -1.71 |
| CC(C)COC(=O)c1nc2ccccc2nc1Nc1ccc2c(c1)OCCO2 | 8 | -0.98 |
| Cc1cc(C(=O)N[C@H]2CCOC[C@@H]2OCc2ccccc2)c(C)n1C | 8 | -1.34 |
| Nc1c(S(=O)(=O)c2ccc(Cl)cc2)c2nc3ccccc3nc2n1Cc1ccc(Cl)cc1 | -9 | 0.81 |
| Cc1sc2nc(-c3ccccn3)nc(NCC(=O)N3CCC(O)CC3)c2c1-c1ccccc1 | 25 | -2.12 |
| C[C@@]1(NC(=O)CCc2nc(C3CCCC3)no2)CC=CCC1 | -10 | 1.9 |
| COc1ccc2cc(-c3nc(CCN(C)C(=O)c4cccc(Cl)c4)no3)[nH]c2c1 | -9 | 1.75 |
| CCCN(CCC)C[C@H](O)COc1c(Cl)cccc1Cl | -6 | 0.67 |
| CN1CC[C@@]2(CCC1=O)CN(c1ccnc3ccc(Cl)cc13)CCN2C | -4 | 0.66 |
| c1ccc(-c2nc(NC3CCCC3)c3oc(-c4ccccc4)nc3n2)cc1 | -7 | 0.89 |
| COc1cccc(-c2nc(C)c(C(=O)Nc3cccc4[nH]ccc34)s2)c1 | -1 | 0.1 |
| Cc1ccc(S(=O)(=O)Nc2c(S(=O)(=O)c3ccc(C)cc3)c3nc4ccccc4nc3n2CCC(C)C)cc1 | 85 | -10.94 |
| O[C@@H](CNCCCn1ccnc1)COc1ccc(Cl)cc1Cl | 26 | -2.66 |
| C[C@@H](CNc1cnc2ccccc2n1)N1CCOCC1 | 20 | -2.58 |
| Oc1ccccc1C1=NN[C@@](O)(C(F)(F)C(F)F)C1 | -6 | 0.8 |
| CC1=C(C(=O)N2C[C@H]3CC=CC[C@H]3C2)C(C)NC(=O)N1 (some centres undefined) | -13 | 2.39 |
| O=S(=O)(c1cccnc1)N1CC[C@H](Oc2ccncc2Cl)C1 | -6 | 1.14 |
| CCCC1CCC(c2ccc(OC(=O)c3cccc(C(=O)OC)n3)cc2)CC1 (centres undefined) | -10 | 1.93 |

| Structure (SMILES) | % Inhibition [%] | Z score |
| --- | --- | --- |
| CC(C)CC[C@@H](CCNC1CCN(C)CC1)c1ccc(Cl)cc1 | 63 | -7.69 |
| CC(C)Cn1c(CC2(CC(=O)NC3CCOCC3)CCCC2)nc2cccnc21 | -12 | 1.81 |
| CCn1cc(C(=O)O)c(=O)c2cc(F)c(N3CCN(S(=O)(=O)c4ccccc4)CC3)cc21 | 34 | 0.66 |
| CNc1ncc(C(=O)N2CCC[C@H](C(=O)c3cc(C)c(OC)c(C)c3)C2)cn1 | 4 | -0.72 |
| N#Cc1nc2c(S(=O)(=O)c3ccccc3)c(N)n(Cc3ccc(Cl)cc3)c2nc1C#N | -16 | 2.57 |
| Cc1cc(C)nc(NC[C@H]2CCCO2)n1 | -5 | 0.64 |
| O=C(NCCN1CCCCC1)c1n[nH]c2c1CCc1ccccc1-2 | 52 | -0.47 |
| O=C1c2ccc(O)cc2C(=O)N1c1ccc(N(c2ccccc2)c2ccc(N3C(=O)c4ccc(O)cc4C3=O)cc2)cc1 | 8 | -1.03 |
| CCOCCC1CCN(C(=O)c2cccc(-n3cccn3)n2)CC1 | -15 | 1.43 |
| CC[C@@H](COc1ccccc1)NC(=O)CC1CCNCC1 | 9 | -1.66 |
| COc1ccc(C(=O)OCC(=O)Nc2cc(C3CC3)nn2-c2ccccc2)c(O)c1 | -7 | 1.34 |
| CN(Cc1ccccc1)C(=O)c1nc2ccccc2s1 | -10 | 1.35 |
| c1ccc2c[n+](Cc3ccc4ccccc4n3)ccc2c1 | 59 | -7.39 |
| C[C@H](CCO)NCc1sccc1Cl | 5 | -0.62 |
| CC(C)C(=O)N(Cc1ccc(-c2ccc(Cl)cc2)o1)[C@H]1CCS(=O)(=O)C1 | 1 | -0.15 |
| CCCCN(C)c1cc([C@H]2C[C@@H](N)C2)nc(N)n1 | -3 | 0.38 |
| O=C(Nc1cnccc1CO)c1csc(C2CCCCC2)c1 | 0 | 0.04 |
| CCOC(=O)c1cn(CC)c2cc(NC3CCCCC3)c(F)cc2c1=O | 67 | -12.03 |
| COC[C@H](NCCc1cc(F)cc2c1OCOC2)C1CC1 | 63 | -8.98 |
